# Data published in PubChem BioAssay (NCI).
# The panel holds about 83,000 compounds, 20% with a hit somewhere; the sample as a whole holds those more often.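 48-hour exposure, single concentration, 96-well plates; percent growth endpoint where 0 means no net growth. Active: below 10.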 Values without a mark were called inactive. The source made the active and inactive calls.
# Assays:
# Test in all cases: NCI-60 one-dose screen, 48 h (100 = growth as untreated, 0 = no growth, -100 = all killed)
# Conditions in all cases: 10 µM unless noted
# NCI-H226 lung = system: NCI-H226 lung
# NCI-H322M lung = system: NCI-H322M lung
# HOP-62 NSCLC = system: HOP-62 NSCLC
# NCI-H460 lung = system: NCI-H460 lung
# HOP-92 NSCLC = system: HOP-92 NSCLC
# NCI-H522 lung = system: NCI-H522 lung
# A549/ATCC NSCLC = system: A549/ATCC NSCLC
# 786-0 renal = system: 786-0 renal
# COLO 205 colon = system: COLO 205 colon
# DU-145 prostate = system: DU-145 prostate
# K-562 leukemia = system: K-562 leukemia
# MALME-3M melanoma = system: MALME-3M melanoma
# MDA-MB-231 breast = system: MDA-MB-231 breast
# RXF 393 renal = system: RXF 393 renal
# SF-268 CNS = system: SF-268 CNS
# SF-295 CNS = system: SF-295 CNS
# SF-539 CNS = system: SF-539 CNS
# UACC-257 melanoma = system: UACC-257 melanoma
# M14 melanoma = system: M14 melanoma
SMILES,growth (NCI-H226 lung),growth (NCI-H322M lung),growth (HOP-62 NSCLC),growth (NCI-H460 lung),growth (HOP-92 NSCLC),growth (NCI-H522 lung),growth (A549/ATCC NSCLC),growth (786-0 renal),growth (COLO 205 colon),growth (DU-145 prostate),growth (K-562 leukemia),growth (MALME-3M melanoma),growth (MDA-MB-231 breast),growth (RXF 393 renal),growth (SF-268 CNS),growth (SF-295 CNS),growth (SF-539 CNS),growth (UACC-257 melanoma),growth (M14 melanoma)
CC/C=C\C[C@H](O)C/C=C1/C(=O)C=C[C@@H]1C/C=C\CCCC(=O)N(C)C,-51.3% (active),18.3%,-40.2% (active),-26.3% (active),-4.76% (active),-88.2% (active),-35.6% (active),-66.2% (active),-58.6% (active),16.4%,5.58% (active),8.29% (active),18.3%,-65.1% (active),16.6%,-1.42% (active),14.7%,-9.75% (active),5.92% (active)
CCN1C(=O)N(CC)C2C1NN=c1s/c(=C\c3ccccc3F)c(=O)n12 (stereo unspecified),48.5%,42.6%,35.1%,2.31% (active),40.3%,-8.42% (active),7.92% (active),20.6%,-9.98% (active),2.54% (active),8.14% (active),52.6%,15.2%,52%,44.6%,12.4%,-18.1% (active),53.1%,2.5% (active)
CCOC(=O)c1cc(C(=O)c2cc(OC)c(OC)c(OC)c2)n2ncccc12,29.6%,48.1%,32.2%,10.3%,73.6%,34.8%,24.1%,26.5%,-24.7% (active),23.7%,10.9%,44.9%,31.2%,-4.2% (active),47.7%,13.6%,-12.3% (active),52.1%,3.88% (active)
CC(C)=CCCC(C)c1ccc(C)c2c1OCN(CCCCCO)C2 (stereo unspecified),98.4%,102%,92.5%,81.1%,27.7%,-1.75% (active),82.5%,69.5%,90%,109%,31.1%,93.6%,93.4%,90.1%,97.5%,110%,84.5%,78.4%,84.2%
CCOC(=O)n1ccn(C)c1=S,109%,89.1%,60.5%,113%,104%,84.6%,101%,90.6%,31.9%,112%,103%,102%,117%,115%,106%,92%,95.7%,97.3%,97%
CSc1nc2ccccc2cc1/C=C1/C=C(c2ccccc2)NC1=O,92.9%,93%,79.1%,84.7%,70.2%,74.6%,81.9%,93.2%,93.8%,93.2%,35.7%,86.9%,86.6%,84.6%,87.2%,67%,96.4%,86.8%,66.8%
O=C(CSc1nc2sc3c(c2c(=O)n1-c1ccccc1)CCCCC3)N/N=C/c1cccc([N+](=O)[O-])c1,–,79%,53%,19.6%,73.2%,53.5%,27.8%,80.7%,89.1%,16.5%,56.3%,74.6%,51.1%,61.5%,44.3%,76.3%,0.0053% (active),66.1%,71.1%
O=S(=O)(NCCNc1nccc(-c2c(-c3ccc(F)c(O)c3)nc3occn23)n1)c1ccc(Cl)cc1,102%,–,101%,76.7%,70.4%,76.6%,77.9%,109%,67.7%,90.9%,73.8%,2.05% (active),60%,57.5%,80.5%,97.4%,102%,41.6%,26.6%
COc1cc(-c2csc(NC(=O)c3ccc(N4CCOCC4)c(C(F)(F)F)c3)n2)cc(OC)c1OC,41.6%,70.3%,34.2%,46.2%,57.6%,14.3%,31.9%,37%,18.9%,53.4%,18.9%,29.3%,71.4%,62%,40%,21.9%,49.6%,26.6%,12.9%
CC1CCN(CCOc2ccc(CNc3ccc4nc(CCC5CCCCC5)[nH]c4c3)cc2)CC1,30.9%,58.5%,61.5%,27.1%,16%,44.8%,55.3%,-55.6% (active),-84.7% (active),50.9%,-0.866% (active),-85.8% (active),0.0918% (active),2.71% (active),57.4%,-45.9% (active),-67.9% (active),-72.3% (active),-63.1% (active)
Cc1ccc(C(=O)c2ccc(CC(=O)N/N=C/c3ccccc3O)n2C)cc1,97%,78.9%,76%,76.6%,98.6%,75.2%,86.1%,96.8%,101%,89.6%,84.2%,91.4%,82.6%,89.6%,70.9%,97.7%,89.1%,95.3%,82.9%
CC1CCN(S(=O)(=O)c2ccc(S(=O)(=O)N3CCCC(c4nc5c(nnn5Cc5cccc(Cl)c5)c(=O)[nH]4)C3)cc2)CC1 (stereo unspecified),75.2%,61.3%,57.2%,23.9%,56%,33.7%,64.8%,64.4%,–,59.8%,20.1%,46.7%,73%,15.8%,51.9%,63.6%,49.7%,54.2%,16.9%
CN(C)CC(C)(C)C(=O)/C=C/c1ccccc1,-17.9% [25 µM] (active),-16.3% [25 µM] (active),12.3% [25 µM],-27% [25 µM] (active),-32.3% [25 µM] (active),-81.1% [25 µM] (active),0.382% [25 µM] (active),-46.6% [25 µM] (active),-87% [25 µM] (active),-46.5% [25 µM] (active),1.32% [25 µM] (active),-69.5% [25 µM] (active),-10.9% [25 µM] (active),-77.2% [25 µM] (active),1.85% [25 µM] (active),7.02% [25 µM] (active),-77.2% [25 µM] (active),-43.5% [25 µM] (active),-50.4% [25 µM] (active)
O=C(O)c1cn(C2CC2)c2cc(N3CCN(Cc4ccc5ccccc5c4O)CC3)c(F)cc2c1=O,9.01% (active),23.4%,-31% (active),6.73% (active),-6.42% (active),24.8%,-23.4% (active),38.3%,33.4%,11.2%,62%,13.9%,48.4%,-23.2% (active),57.1%,44.2%,-4.68% (active),38.5%,48%
CCCCCC(/C=N\NC(=S)N/N=C/C(=C/c1ccccc1)CCCCC)=C\c1ccccc1,89.8%,61.3%,72.7%,57.8%,15.8%,40.4%,74.8%,79.9%,97.2%,88.7%,19.8%,93.4%,65.6%,74.8%,68%,45.7%,82.4%,98.1%,77.8%
O=C1NC(=C(Cl)Cl)/C(=N\S(=O)(=O)NCc2ccccc2)N1,99.2%,99.3%,102%,110%,107%,81.4%,94.1%,100%,121%,105%,81.4%,104%,115%,113%,102%,114%,93.7%,85.6%,94.3%
